Test results taken from PubChem BioAssay (NCI).
“And” between values parts separate entries of the source, which are not always exact repeats. Equal entries are not always repeated. The panel holds about 79,000 compounds, 15% with a hit somewhere; the sample as a whole holds those more often. Values without a mark were called inactive. The source made the active and inactive calls. Rule as the data show it: active = growth inhibition above about 70%; inactive = the rest.

Assays:
[1] = NCI Yeast Anticancer Drug Screen. Data for the rad50 strain (AID 155);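 also: 0% = growth of vehicle-only cultures of the same strain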; conditions: S. cerevisiae rad50 strain growth inhibition, stronger effect = higher value; at 50.0 µM unless noted
In short: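 Genetically altered yeast (DNA repair pathway); compound treatment; growth inhibition vs vehicle ctrl.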

[2] = NCI Yeast Anticancer Drug Screen. Data for the mec2-1 strain (AID 157); conditions: S. cerevisiae mec2-1 strain, stronger effect = higher value; at 50.0 µM unless noted
In short: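 Compounds were applied to mec2-1 yeast cells. Their growth was then compared with that of vehicle-treated cultures to give growth inhibition.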

[3] = NCI Yeast Anticancer Drug Screen. Data for the sgs1 mgt1 strain (AID 161);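 also: 0% = growth of cultures given vehicle only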; conditions: S. cerevisiae sgs1 mgt1 strain, stronger effect = higher value; at 50.0 µM unless noted
In short: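 This yeast growth screen uses a strain with defined DNA-repair lesions; compound-treated growth is compared with vehicle-treated growth.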

[4] = NCI Yeast Anticancer Drug Screen. Data for the cln2 rad14 strain (AID 165);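 also: 0% = growth equal to vehicle treated cultures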; conditions: S. cerevisiae cln2 rad14 strain, stronger effect = higher value; at 50.0 µM unless noted
In short: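 Strain: cln2 rad14 yeast, altered in cell cycle control and DNA damage repair. Read-out: growth inhibition vs vehicle.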

[5] = NCI Yeast Anticancer Drug Screen. Data for the bub3 strain (AID 167); conditions: S. cerevisiae bub3 mutant strain, stronger effect = higher value; at 50.0 µM unless noted
In short: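 Yeast carrying a defined mutation is treated with each compound, and growth is compared with that of vehicle-exposed cells to give inhibition.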

[6] = NCI Yeast Anticancer Drug Screen. Data for the mlh1 rad18 strain (AID 175); conditions: S. cerevisiae mlh1 rad18 strain growth inhibition, stronger effect = higher value; at 50.0 µM unless noted
In short: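 A repair-deficient yeast strain is exposed to test compound, and growth is scored relative to vehicle-treated controls.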

SMILES | growth inhibition [1] | growth inhibition [2] | growth inhibition [3] | growth inhibition [4] | growth inhibition [5] | growth inhibition [6]
NNC(=O)Cc1cccnc1 | -3.6% | -0.75% | -26.1% | -8% | -33% | 9.55%
CCC(=O)Cc1nc2n(c1O)/C(=N/C(=O)Nc1ccc(Cl)cc1)N=N2 | -2.05% | -7.5% | -2.9% | -35.8% | -15.2% | 11.6%
CCO[C@@H]1OC(=O)[C@H]2C(c3ccc(Cl)cc3)=NO[C@@H]12 | -13.4% | -33.7% | 0.05% | 3.6% | 29.8% | -4.9%
Cc1ccc(C)n1-n1c(Cc2ccccc2)n[nH]c1=O | -21.8% | -19.3% | -15.1% | 2.75% | -31.8% | -12.7%
COc1ccc2nc3cc(Cl)ccc3c(SCC(=O)Nc3ccccc3-c3ccccc3NC(=O)CSc3c4ccc(Cl)cc4nc4ccc(OC)cc34)c2c1 | -0.1% | -2.9% | -3.05% | 22.9% | 2.5% | 7.8%
OC/C(Br)=C(\Br)CO | -34.3% | -54.4% | -39.6% | -9.25% | -28.6% | -35.5%
CC12CC(O)C3C(CCC4CC(O)CCC43C)C1CCC2C(=O)CO (stereo not given) | 13.6% | 14.2% | 7.3% | 13.2% | 12.1% | 10.4%
CCN(CC)C(=O)c1cc(OC)c(C(=O)N(CC)CC)cc1OC | -21.9% | -0.35% | 4.15% | -15.2% | -9.4% | -8.2%
C=CCOC(=O)C(C)OC(=O)CCC(=O)OC(C)C(=O)OCC=C (stereo not given) | 5.35% | 4.3% | 4.35% | 3.95% | 6.15% | 4.85%
Cc1ccc(N2CCC(O)C2)cc1 (stereo not given) | -19.4% | -8.5% | -7.05% | 4.95% | -8.4% | -25.9%
O=S(=O)(O)c1cc(Nc2ccnc3ccccc23)c2c(S(=O)(=O)O)cc(S(=O)(=O)O)cc2c1 | 15.1% | 24.3% | 4.25% | 12.2% | 10.2% | 19.8%
CCOC(=O)c1cnc2c(cnn2CC)c1N1CCCCC1 | -13.9% | 28.2% | 18.9% | -36.9% | 36.6% | 23.4%
NCCNc1ccccc1 | -32.9% | -62% | -42.2% | 6.6% | -20.4% | -22.9%
O=C(O)CC(O)(CC(=O)O)C(=O)O | 25% | 17.9% | -19.6% | 3.65% | -0.25% | 9.25%
COc1ccc(N=C2C(=Nc3ccc(OC)cc3)N(c3ccccc3)C(=S)N2N=C=C2Sc3ccccc3N2C)cc1 | -13.2% | -24% | -18.4% | -8.3% | -4.05% | -32%
CC(C)C1CO[C@]2(C)CCC(=O)N12 (stereo not given in full) | 4.6% | 11.9% | -2.6% | 13.8% | 6.3% | 9.95%
C1CCCC(=NN=C2CCCCCCC2)CCC1 | 29% | 21.6% | 13.4% | -16.6% | -10.2% | 14.7%
O=c1cc2ccccc2nn1-c1ccccc1Cl | 26.1% | 6.4% | 37.6% | 36.5% | 25.3% | 34.5%

SMILES | growth inhibition [1] | growth inhibition [2] | growth inhibition [3] | growth inhibition [4] | growth inhibition [5] | growth inhibition [6]
CN(C)N1C(=O)S/C(=C\c2ccc([N+](=O)[O-])cc2)C1=O | -24.4% | -14.3% | 1.15% | 6.3% | -4.1% | -16.2%
CCN(CC)C(=O)c1c(N2CCOCC2)cc(N(CC)CC)oc1=O | -10.2% | -8.25% | -46.6% | -8.85% | -37.9% | -40.6%
OC1C(SCc2ccccc2)OCC2OC3(CCCCC3)OC21 (stereo not given) | -5.1% | -5.7% | -9% | -5.9% | 1.75% | 9.45%
CCNC(=O)c1ccccc1N=NN(C)C | -1.15% | 25.4% | -0.65% | 5.65% | 5% | 21.9%
O=C(O)C1(O)CCCCC1 | -4.85% and 6.9% | -2.45% and 9% | -7.35% and -1.65% | -21.2% and 16.4% | -7.2% and 19.6% | 6.65% and -7.05%
COC(=O)c1ccc2c(c1)CC1(C2)Cc2cc3c(cc2C1)CCC3 | -19.4% | -19.9% | -17.5% | 9.95% | 12.8% | -12.5%
CC(C)N1C(=O)NC2C1NC(=O)N2C(C)C (stereo not given) (tested in a mixture with another compound) | -14.8% | -5.2% | -1.15% | 22.4% | -12.8% | -3.05%
N#Cc1c(-c2ccccc2Cl)c(-c2ccccc2Cl)nn(CCO)c1=O | 16.9% | 7.2% | 13.4% | 9.35% | 10.2% | 27.5%
Oc1ccc(C(O)CN2CCCC2)cc1O (stereo not given) | -15.7% | 10.9% | -0.1% | -36.1% | 2.7% | -15.3%
CCC(C)(CC=C(C)C)c1ccncc1 (stereo not given) | -6.7% | 1.95% | 3.1% | -16.8% | 9.6% | -9.6%
COc1cc(C(C)=O)ccc1OCOc1ccc(C(C)=O)cc1OC | -4.65% | -23.6% | -3.7% | -43% | 5.95% | -5.55%
CC(=O)NCC(C)NC(C)=O (stereo not given) | -16.6% and -6.55% | -37.4% and -15.4% | -34.2% and -27.1% | -6.75% and 7.7% | -14.8% and -2.45% | -15.2% and 8.1%
CC(C)N(C(=S)S)C(C)C | 9.5% | 4.95% | 16.6% | -0.65% | -26.4% | -19.2%
CC(=O)OCC1OC(OC(C)=O)C(OC(C)=O)C(OC(C)=O)C1OC(C)=O (stereo not given) | -0.8% and 33.3% | 0.25% and 9.6% | -17.5% and 21.1% | -30.9% and 11.5% | -14.4% and 5.45% | -26.1% and 8.9%
NNC(=O)CC(=O)NN | 6.9% | 2.05% | -11.4% | -10.7% | 2.95% | 18.4%
Cc1ccc(S(=O)(=O)/C=C(/SC#N)C2CCCCC2)cc1 | 32.5% | 90.6% (active) | 69.5% | 17.9% | 83.1% (active) | 79.7% (active)
ClCCCN(CCCCl)c1ccc(C=Nc2cccc(Cl)c2)c(Cl)c1 | 91.1% (active) | 76.6% (active) | 95.5% (active) | 85.2% (active) | 81.5% (active) | 93.5% (active)
